Results filed as inconclusive are left out. Unmarked numbers belong to inactive results. Active and inactive are the calls of the source. The call rests on the fitted dose curve; in most records, active means well fitted activation curve with a large enough effect in the repeat runs; inconclusive means weak or mixed curves; inactive means flat fitted curve, though single readings scatter.

The values below come from PubChem BioAssay (Tox21).
On the % scale 0 is the no-effect control and ±100 the full control effect; potency means the concentration at half of the fitted maximal effect.

This assay can be described thus: A CellTox Green Cytotoxicity Assay to monitor cytotoxicity in HepG2 cells - 32 hour (AID 1224883). Further: nearly all actives have a fitted effect of over 50% in size. As to conditions: CellTox Green fluorescence; series mostly up to 76.8 µM; cytotoxicity increase: at the top concentration. From the text: National Center for Advancing Translational Sciences [NCATS]
NIH Chemical Genomics Center [NCGC]
U.S. Environmental Protection Agency [EPA]
National Institutes of Environmental Health Sciences [NIEHS]
National Toxicology Program [NTP]
Cell-based models are critical for drug discovery. Determining the natural cytotoxic effects resulting from test compounds is an essential research activity. A CellTox Green Cytotoxicity Assay to monitor cytotoxicity in real time of continues cell culture during 40 hours of the compound treatment was used to screen Tox21 10K library compounds in HepG2 cells. CellTox Green Cytotoxicity Assay is a nonlytic, homogeneous, biofluorescent method to measure cytotoxicity in cell culture after experimental manipulation. The assay system uses a proprietary asymmetric cyanine dye that is excluded from viable cells but preferentially stains the dead cell's DNA. […] Viable cells produce no appreciable increases in fluorescence. Therefore, the fluorescence signal produced by the binding interaction with dead cell DNA is proportional to cytotoxicity.
The mixture of HepG2 cell suspension and reagents were dispensed at 600cells/6 ul/well in 1536-well tissue culture treated black solid bottom plates using a Multidrop dispenser. After the assay plates were incubated at a 37 C/5% CO2 incubator for 5 hours, 23 nL of compounds dissolved in DMSO, positive and negative controls was transferred to the assay plate by a pintool work station. The plates were incubated at 37 C for 40 hours. The fluorescence intensity were measured at 0h, 8h, 16h, 24h, 32h and 40h time points using ViewLux plate reader during compound treatment.
Take `Nc1nc2ccc(OC(F)(F)F)cc2s1`: the “cytotoxicity increase” value was 24.1% [at 35.3 µM].

For the compound `CC(=O)NNC(C)=O`, the “cytotoxicity increase” value was 4.21%.

In the case of `CC(C)(C)S`, the “cytotoxicity increase” value is -1.76%. On the same count and under the same terms, then `NC(=O)c1ccccc1[N+](=O)[O-]`, with -1.24%; and `O=C1NC(=O)c2cccc3cccc1c23`, with -10.6%. `O=C(O)CCC(=O)OC[C@@H](NC(=O)C(Cl)Cl)[C@H](O)c1ccc([N+](=O)[O-])cc1`: the Potency is 12 µM (active). For `C=C(C)C(=O)OCCC(F)(F)C(F)(F)C(F)(F)C(F)(F)C(F)(F)C(F)(F)F`, the “cytotoxicity increase” value was -14.5%. Turning to `CC(C)(C)CCCCCCOC(=O)c1ccccc1C(=O)OCCCCCCC(C)(C)C`, the “cytotoxicity increase” value was -8.52%. Take `Nc1ccc(NC(=O)c2ccc(N)cc2)cc1`: the “cytotoxicity increase” value is -1.61%.

`C[C@H](CS)C(=O)N1CCC[C@H]1C(=O)O`: the “cytotoxicity increase” value is -0.653% [at 35.3 µM]. Consider `CC/C=C\C/C=C\C/C=C\CCCCCCCC(=O)OCC`, for which the “cytotoxicity increase” value is 0.128%. Consider `O=C(O)CCC(=O)c1ccc(-c2ccccc2)cc1`, for which the “cytotoxicity increase” value was 1.37% [at 35.3 µM]. As for `CCCCCCC(O)CCCCCCCCCCC(=O)OC` (stereo not given), the “cytotoxicity increase” value is -10.2%. In the case of `Cc1c(C2(c3cc(Br)c(O)c(Br)c3C)OS(=O)(=O)c3ccccc32)cc(Br)c(O)c1Br`, the “cytotoxicity increase” value is -33.9%. Regarding `BrC(Br)C(Br)Br`, the “cytotoxicity increase” value was 12%. Turning to `N[C@@H](Cc1cc(I)c(O)c(I)c1)C(=O)O`, the “cytotoxicity increase” value was -3% [at 35.3 µM].

For `O=C(O)CN1C(=O)c2cccc3cccc(c23)C1=O`, the “cytotoxicity increase” value is -8% [at 35.3 µM]. The same measure, in the same setting: in the case of `CCOC(=O)N1CCC(Nc2ccc(Cl)cc2N)CC1` it was -11.1% [at 35.3 µM]; in that of `CC(C)N(C)C`, 7.99%; in that of `CC(C)COC(=O)COc1cc(Cl)c(Cl)cc1Cl`, -2.71%. For `O=C(NS(=O)(=O)/C=C/c1ccccc1)c1ccc(F)cc1Cl`, the Potency is 54.9 µM (active). As to `CNc1c2c(nn1C)CCCC2`, the “cytotoxicity increase” value is -0.747% [at 35.3 µM].

Consider `CC1=C2[C@@H]([C@H](C)CC[C@H]2/C=C(\C)C(=O)O)[C@H](O)C1`, for which the “cytotoxicity increase” value was 0.324%. As for `Cc1cc(CCC(=O)OCCOCCOCCOC(=O)CCc2cc(C)c(O)c(C(C)(C)C)c2)cc(C(C)(C)C)c1O`, the “cytotoxicity increase” value is -14.9%. On the same count and under the same terms, then `CS(=O)(=O)c1ccc([C@@H](C[C@H]2CCC(=O)C2)C(=O)Nc2cnccn2)cc1Cl`, with -15.7%; and `CCCCCCCC/C=C/C(=O)O`, with -6.68% [at 35.3 µM]. For the compound `Cc1ccc(S(=O)(=O)NC(=O)NC2CCCCC2)cc1`, the “cytotoxicity increase” value is -8.75% [at 35.3 µM]. Consider `CC(C)(C)C(O)/C=C/c1ccc2c(c1)OCO2` (stereo not given), for which the “cytotoxicity increase” value is -7.96% [at 35.3 µM].

On to `CC(C)c1ccc(C(=O)N=C(N)N)cc1S(C)(=O)=O`, for which the “cytotoxicity increase” value was -8.36% [at 35.3 µM]. On the same count and under the same terms, in the case of `COc1cc(S(=O)(=O)Nc2ccccc2)c(OC)cc1N` it was 0.461%; in that of `Nc1nc(-c2ccc([N+](=O)[O-])cc2)cs1`, -3%; in that of `O=C(O)c1cccc(C[C@@H]2COc3ccc(OCc4nc5cc(F)ccc5s4)cc3[C@@H]2O)c1`, 0.462%. Same read-out and setting: then `COC(C)(C)OC`, with -1.34%; and `CCOCCC(=O)OCC`, with -0.456%. Take `ClC1=C(Cl)C1(Cl)Cl`: the “cytotoxicity increase” value is -0.802%. As for `Cc1cccc2sc(N)nc12`, the “cytotoxicity increase” value is -3.87%. As to `OCC(CO)n1cnc(-c2ccc(F)cc2)c1-c1ccnc(Oc2ccccc2)n1`, the “cytotoxicity increase” value was -8.13%. Turning to `COc1cc(NC(C)CCCN)c2ncccc2c1` (stereo not given), the “cytotoxicity increase” value is 2.33% [at 35.3 µM]. In the case of `C=C(C)c1ccccc1`, the “cytotoxicity increase” value is -5.34%. Still for that read-out and setting: then `O=P(O)(O)Oc1ccccc1`, with -0.0415%.
